# Rows were chosen to be rich in hits. Some 13% of all compounds tested hit in one or more screens of this group.
# JMJD2E inh: qHTS Assay for Inhibitors of Human Jumonji Domain Containing 2E (JMJD2E). actives 1.6% (n = 230,000). Potency, µM (titrated, usually from 57.1 µM), inactives show at the highest dose activity change, negative = inhibition, actives largely listed as inhibitors. Lysine-specific demethylase 4E (Homo sapiens), B2RXH2. JMJD2E catalytic domain, FDH-coupled NADH fluorescence (FDH is formaldehyde dehydrogenase);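 also: potency is read from the fitted curve at half-maximal effect; 0% = wells with enzyme and -100% = buffer wells without enzyme; nearly all actives have a fitted effect of over 50% in size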
# Sfp PPTase inh: qHTS Assay for Inhibitors of Bacillus subtilis Sfp phosphopantetheinyl transferase (PPTase). 4'-phosphopantetheinyl transferase ffp (Bacillus subtilis), Q9F4F7. Biochemical Sfp PPTase activity, qHTS. Potency, µM, for the others: largest response in the series, negative = inhibition, most hits filed as inhibitors. actives 3.5% (n = 310,000). AID 1490, 2009;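 also: the enzyme is Sfp with the accession as filed and its product quenches rhodamine fluorescence; potency is read from the fitted curve at half-maximal effect; 0% = enzyme reaction without inhibitor and -100% = no enzyme wells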
#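 Buffer: 50 mM Hepes-Na pH 7.6, 10 mM MgCl2, 0.01% Nonidet P-40, 0.01% BSA. Enzyme 15 nM, pre-exposed to compound 15 min; substrates then added and fluorescence change tracked over 30 min.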
# G9a block: qHTS Assay for Inhibitors of Histone Lysine Methyltransferase G9a. G9a H3K9 monomethylation, AlphaScreen, 2 h. actives 8.8% (n = 350,000). Potency, µM (doses to about 102 µM), inactives show top-dose activity, negative = inhibition, hits mostly inhibitors. Histone-lysine N-methyltransferase EHMT2 (Homo sapiens), Q96KQ7. AID 504332, 2011; also: potency is read from the fitted curve at half-maximal effect; % is scaled to controls: 0 for no effect and ±100 for the full control effect; nearly all actives have a fitted effect of over 75% in size
# Target sequence (Q96KQ7 913-1193 limits assumed): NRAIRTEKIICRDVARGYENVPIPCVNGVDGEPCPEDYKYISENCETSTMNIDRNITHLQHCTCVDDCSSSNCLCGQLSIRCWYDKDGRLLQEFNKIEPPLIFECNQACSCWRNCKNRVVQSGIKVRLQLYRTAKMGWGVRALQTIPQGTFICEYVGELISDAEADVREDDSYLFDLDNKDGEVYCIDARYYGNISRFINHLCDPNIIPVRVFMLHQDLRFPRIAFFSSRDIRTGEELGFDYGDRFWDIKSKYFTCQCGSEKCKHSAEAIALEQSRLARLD
#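 Methyltransferase reactions run at room temperature for 2 h (20 nM enzyme, 500 nM biotin-H3K9 peptide, 20 uM SAM) after a 15 min compound preincubation; product detected by AlphaScreen beads and anti-H3K9me1 antibody.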
# Lamin A splicing: qHTS Assay for Modulators of Lamin A Splicing | HeLa LMNA splicing GFP/RFP minigene ratio, 48 h | Potency, µM (top dose mostly 46.1 µM), inactives show at the top dose ratio change, negative = inhibition, actives largely listed as inhibitors | actives 0.01% (n = 200,000) | AID 1487, 2009; active = well fitted inhibition curve with a large enough effect in the signal ratio, with a control signal flat, not every such curve was filed as active; inconclusive = small, poorly fitted or top-dose-only effect, or effect the other way, or a change in a side signal; the % refers to the signal ratio; also: potency is read from the fitted curve at half-maximal effect; % is scaled to controls: 0 for no effect and ±100 for the full control effect
#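 S3 HeLa stable clones carrying a lamin A-EGFP splicing minigene plus DsRed2 were seeded at 600 cells/well in Opti-MEM with 2% FBS, pin-dosed and incubated 48 h at 37°C. Acumen cytometry (488 nm) gave the GFP/RFP total-intensity ratio.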
# miR-21 reporter: qHTS Assay for Modulators of miRNAs and/orActivators of miR-21; Potency, µM (top dose mostly 38.3 µM), inactives show at the highest dose activity change, positive = activation, most hits filed as activators; HeLa miR-21 FLuc reporter, luciferase, 48 h; 340,000 tested, under 10 active; AID 2288, 2010;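 also: % of control where 0% means no effect; miR-21 action dims this reporter so a rising signal means less miR-21 action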
#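 Using DMEM plus 10% FBS, HeLa miR-21-FLuc cells are incubated with test compounds (final up to about 40uM) for 48 hours; firefly luciferase signal is then imaged following reagent-mediated lysis.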
# ALDH1A1 inh: qHTS Assay for Inhibitors of Aldehyde Dehydrogenase 1 (ALDH1A1). Purified ALDH1A1, NADH fluorescence, propionaldehyde substrate. Potency, µM (top dose mostly 75.3 µM), for the others: at the top dose activity, negative = inhibition, actives largely listed as inhibitors. actives 7.3% (n = 220,000). AID 1030, 2008; active = well fitted inhibition curve with a large enough effect, not every such curve was filed as active; inconclusive = small, poorly fitted or top-dose-only effect, or another doubt; inactive = no such curve, though single readings can be large or run the other way;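 also: potency is read from the fitted curve at half-maximal effect; plate controls were no enzyme wells and a reference inhibitor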
# Target sequence (P00352 whole entry, looked up): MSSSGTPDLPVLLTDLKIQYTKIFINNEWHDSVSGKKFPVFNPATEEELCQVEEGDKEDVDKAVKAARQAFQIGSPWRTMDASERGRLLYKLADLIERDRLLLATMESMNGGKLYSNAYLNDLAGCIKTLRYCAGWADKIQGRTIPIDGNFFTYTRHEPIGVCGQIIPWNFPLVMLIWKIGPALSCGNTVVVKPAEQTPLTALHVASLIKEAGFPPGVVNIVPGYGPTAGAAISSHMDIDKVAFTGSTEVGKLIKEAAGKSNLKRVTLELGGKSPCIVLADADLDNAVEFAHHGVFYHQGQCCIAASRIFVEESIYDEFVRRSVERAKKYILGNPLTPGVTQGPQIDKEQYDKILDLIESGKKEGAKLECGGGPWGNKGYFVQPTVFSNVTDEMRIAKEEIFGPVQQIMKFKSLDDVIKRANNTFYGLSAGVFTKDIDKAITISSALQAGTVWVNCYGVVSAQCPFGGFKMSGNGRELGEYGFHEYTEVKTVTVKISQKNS
# * marks the source's active call; other numbers are inactive results; ? = inconclusive; / = no result shown; [ ] = another dose, or the depositor's remark. Unless noted, calls follow the shape of the dose curve; as a rule, active = well fitted curve in the direction sought with a large enough effect; inconclusive = small, poorly fitted or top-dose-only effect, or another doubt; inactive = no such curve, though single readings can be large; an effect the other way counts as inactive or inconclusive.
SMILES,JMJD2E inh,Sfp PPTase inh,G9a block,Lamin A splicing,miR-21 reporter,ALDH1A1 inh
O=C(c1ccc2c(c1)N(Cc1cccc(Cl)c1)C(=O)c1ccccc1S2(=O)=O)N1CCC(Cc2ccccc2)CC1,/,/,-4%[59 µM],9%[46 µM],11%,/
O=C1c2ccccc2C(O)(c2ncc[nH]2)N1CCc1ccccc1 (stereo not drawn),-1%,-26%,?,-10%,-2%,14µM*
COc1ccc(N/C=C(\C=C\C#N)S(=O)(=O)c2ccccc2)cc1,/,4%,-5%[2.33 µM],/,-3%,/
c1ccc(-c2nn3c(-c4ccco4)nnc3s2)nc1,2%,6%,40µM*,5%,-12%,24µM*
COc1ccc(/C=N/Nc2nncc3ccccc23)cc1,-11%,50µM*,?,-6%,1%,-7%
CCOc1ccccc1NC(=O)CSc1nc2c([nH]c3ccccc32)c(=O)n1-c1ccccc1,/,/,-1%[59 µM],21%[46 µM],2%,/
O[C@@H]1CN(Cc2ccc(-n3cccn3)cc2)CC[C@H]1N1CCN(c2ccccc2F)CC1,/,5%,/,/,14%,/
COc1ccc(N=C2C(=Nc3ccc(OC)cc3)N(c3ccc(N(C)C)cc3)C(=S)N2c2ccc(OC)cc2)cc1,0%,3%,8.9µM*,4%,-14%,?
CCC(=O)N1CCc2cc(Br)cc(S(=O)(=O)N3CCC(C(=O)Nc4ccccc4F)CC3)c21,/,/,2%[59 µM],/,26%,/
COc1ccc(S(=O)(=O)NCC(c2ccco2)N2CCN(c3ccc(F)cc3)CC2)cc1 (stereo not drawn),/,/,?,-8%[46 µM],9%,/
Cc1cc(C(=O)OCC(=O)c2cccc([N+](=O)[O-])c2)c2ccccc2n1,-16%,-2%,-3%[59 µM],-10%,-3%,-2%
N#CC(C#N)=Cc1cccn1-c1ccc(S(N)(=O)=O)cc1,-9%,9%,?,-12%[46 µM],-1%,?
O=C(Nc1nc2ccccc2s1)C1CCCO1 (stereo not drawn),-4%,11%,-45%[59 µM],0%,-35%,-7%
COc1ccc(N2CCN(C(CNS(=O)(=O)c3ccc4c(c3)OCCO4)c3ccco3)CC2)cc1 (stereo not drawn),1%,8%,7.9µM*,?,?,23%
Cc1ccc(Nc2nnc(SC3CCOC3=O)s2)cc1 (stereo not drawn),10%,-2%,10µM*,-8%,-8%,2%
CN1CCN(CCOCCOc2ccc(Br)cc2Cl)CC1,/,56µM*,/,/,1%,/
COc1ccc(-c2[nH]ncc2CN2CCN(C3CCCCC3)C(=O)C2)cc1F,-7%,6%,/,?,3%,1.4µM*
CCN(CC)S(=O)(=O)c1cc(C(=O)Nc2ccccc2[N+](=O)[O-])ccc1Cl,-4%,1%,28µM*,?,-57%,-11%
O=C(O)CC(C(=O)O)N1C(=O)/C(=C/c2ccc(-c3nc4ccccc4s3)o2)SC1=S (stereo not drawn),2.8µM*,8.9µM*,5µM*,-17%,-13%,10µM*
O=S(=O)(NCc1ccccc1)c1ccc2[nH]c3c(c2c1)CCCCC3,/,/,14µM*,?,?,/
CS(=O)(=O)c1ccc(N2CCN(c3ccccn3)CC2)c([N+](=O)[O-])c1,/,17%,?,/,-4%,/
COC(=O)N/N=C/c1cc(C)n(-c2ccc(F)cc2)c1C,?,6%,?,/,-33%,-3%
Cc1ccc2c(=O)cc(C(=O)Nc3sc4c(c3C(=O)NCc3ccco3)CCC4)oc2c1,/,/,-27%[59 µM],/,-2%,/
Cc1cc(NC(=O)Cc2ccsc2)ccc1Br,/,3%,-11%,/,-20%,/
CCOC(=O)c1c(NC(=O)CSc2cn(CCNC(=O)c3c(F)cccc3F)c3ccccc23)sc2c1CCC2,/,/,-35%[59 µM],/,11%,/
SMILES,JMJD2E inh,Sfp PPTase inh,G9a block,Lamin A splicing,miR-21 reporter,ALDH1A1 inh
CCn1c(CC(=O)Nc2ccccc2Cl)nnc1SCC(=O)NC1CCCC1,/,11%,?,/,-3%,/
Cc1ccc(C(C(=O)NC2CCCC2)N(Cc2ccc(F)cc2)C(=O)c2csnn2)o1 (stereo not drawn),3%,-5%,-10%[59 µM],?,1%,14µM*
CCCCCCCCNC(=S)NCCN1CCCCC1,?,-27%,45µM*,-4%[9.22 µM],9%,-7%
Nc1nnc(SCc2ccc([N+](=O)[O-])cc2)s1,7%,13%,-15%,-7%[46 µM],-7%,8%
c1ccc2c(c1)nnn2Cc1nnc2sc(-c3ccncc3)nn12,0%,40µM*,?,13%,-8%,?
COc1cccc(Nc2ncc3ncc(=O)n(CCc4ccccc4)c3n2)c1,/,-6%,-15%[0.501 µM],?,/,9%
COc1cccc(NC(=O)c2cnc(SC)nc2)c1,/,1%,/,/,-18%,/
CCOC(=O)c1cc2c(=O)n3ccccc3nc2n(C(C)C)c1=NC(=O)c1ccncc1,-6%,15%,56µM*,-8%,-25%,1%
CCN1CCN(C(=S)NC(=O)/C=C/c2cccs2)CC1,6%,-9%,50µM*,?,0%,-1%
COc1cc(OC)cc(C(=O)NC2CCN(Cc3nnnn3Cc3cccs3)CC2)c1,-7%,16%,?,2%,-11%,13µM*
Cc1ccc(S(=O)(=O)c2nc(Cc3ccccc3)oc2N2CCOCC2)cc1,/,/,2.2µM*,/,/,/
CCCOc1ccc(CNC(=O)CN2C(=O)c3cccnc3Oc3ccc(C)cc32)cc1,/,/,6%[59 µM],-26%[46 µM],16%,/
Cn1nnnc1SCC(=O)N1c2ccccc2Sc2ccccc21,6%,-4%,?,-13%,-4%,5%
COc1ccc(C(=O)N/N=C/c2c[nH]c3ccccc23)cc1,/,17%,30%,/,-26%,/
CCOc1ccccc1NC(=S)/C(=C(\[O-])c1ccc2c(c1)OCCO2)[n+]1ccc(CC)cc1,?,?,8.9µM*,-3%,-4%,20µM*
COc1ccccc1-n1cc(-c2ccccc2)[nH]c1=S,/,-20%,10µM*,/,2%,/
Cc1ccc(N=c2c([N+](=O)[O-])nn(-c3ccc(Cl)cc3)n2O)cc1C,-14%,?,10µM*,/,-8%,-16%
c1coc(-c2nnc3sc(C4CCCCC4)nn23)c1,6%,35µM*,?,-11%,-21%,13µM*
COc1ccc(C(=O)c2c(C)c3cc(C)ccc3n2CC(O)CN2CCOCC2)cc1 (stereo not drawn),-1%,-21%,?,?,5%,11µM*

# Bioassay records (PubChem BioAssay)
